From the supplement of paper PMC8728848
The entries come from a sample that favours the strongest signals as a whole.

Columns and labels:
Assay in all cases: glycan array binding signal (z-score within array); higher = stronger binding
Conditions in all cases: glycan notation: IUPAC condensed, linker removed
[1] = target: Fuc(a1-2)Gal(b1-3)GalNAc(b1-3)Gal
Procedure, shortened: (§1)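 Arrays were curated from the Consortium for Functional Glycomics database, 3228 in total, and kept only where the protein sequence was available. Binding is expressed as a within-array Z-score. This score was averaged across arrays of the same protein sequence at different concentrations or buffers and across linkers, and negative values can be read as non-binding.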

[2] = target: Fuc(a1-2)Gal(b1-4)Glc
Procedure, shortened: as §1

[3] = target: Fuc(a1-2)Gal(b1-4)GlcNAc(b1-3)Gal(b1-4)GlcNAc(b1-3)Gal(b1-4)GlcNAc
Procedure, shortened: as §1

[4] = target: Fuc(a1-2)Gal(b1-4)[Fuc(a1-3)]GlcNAc(b1-3)Gal(b1-4)[Fuc(a1-3)]GlcNAc
Procedure, shortened: as §1

[5] = target: Fuc(a1-2)[Gal(a1-4)]Gal(b1-4)GlcNAc
Procedure, shortened: as §1

[6] = target: Fuc(a1-2)[GalNAc(a1-4)]Gal(b1-4)GlcNAc
Procedure, shortened: as §1

[7] = target: Fuc(a1-3)[Gal(b1-4)]Glc6S
Procedure, shortened: as §1

[8] = target: Fuc(a1-3)[Gal(b1-4)]GlcNAc(b1-2)Man(a1-6)[Gal(b1-4)GlcNAc(b1-2)Man(a1-3)]Man(b1-4)GlcNAc(b1-4)GlcNAc
Procedure, shortened: as §1

[9] = target: Fuc(a1-3)[Gal(b1-4)]GlcNAc(b1-4)Gal(b1-4)[Fuc(a1-3)]GlcNAc(b1-4)Gal(b1-4)[Fuc(a1-3)]GlcNAc
Procedure, shortened: as §1

[10] = target: Fuc(a1-3)[Neu5Ac(a2-3)]Gal(b1-4)GlcNAc(b1-3)GalNAc
Procedure, shortened: as §1

[11] = target: Gal(b1-3)[Fuc(a1-4)]GlcNAc
Procedure, shortened: as §1

[12] = target: Gal(b1-3)[Neu5Ac(b2-6)]GalNAc
Procedure, shortened: as §1

[13] = target: Gal(b1-4)GalNAc(a1-3)[Fuc(a1-2)]Gal(b1-4)GlcNAc
Procedure, shortened: as §1

[14] = target: Gal3S(b1-3)GalNAc
Procedure, shortened: as §1

[15] = target: Gal3S(b1-4)Glc6S
Procedure, shortened: as §1

[16] = target: Gal6S(b1-4)Glc
Procedure, shortened: as §1

[17] = target: Glc(b1-6)Glc
Procedure, shortened: as §1

[18] = target: GlcNAc(b1-3)Gal(b1-4)GlcNAc(b1-3)Gal(b1-4)GlcNAc
Procedure, shortened: as §1

[19] = target: GlcNAc(b1-3)[GlcNAc(b1-6)]Gal(b1-4)GlcNAc
Procedure, shortened: as §1

[20] = target: GlcNAc(b1-4)[GlcNAc(b1-6)]GalNAc
Procedure, shortened: as §1

[21] = target: Man(a1-2)Man(a1-2)Man(a1-3)Man
Procedure, shortened: as §1

[22] = target: Man(a1-3)[Man(a1-6)]Man(a1-6)[Man(a1-3)]Man
Procedure, shortened: as §1

[23] = target: Neu5Ac(a2-3)Gal(b1-4)GlcNAc(b1-6)[Gal(b1-3)]GalNAc
Procedure, shortened: as §1

[24] = target: Neu5Ac(a2-8)Neu5Ac
Procedure, shortened: as §1

[25] = target: Neu5Ac(a2-8)Neu5Ac(a2-3)[GalNAc(b1-4)]Gal(b1-4)Glc
Procedure, shortened: as §1

[26] = target: Neu5Ac(a2-8)Neu5Ac(a2-8)Neu5Ac(a2-8)Neu5Ac(a2-3)[GalNAc(b1-4)]Gal(b1-4)Glc
Procedure, shortened: as §1

[27] = target: Neu5Ac9Ac(a2-3)Gal(b1-4)GlcNAc
Procedure, shortened: as §1

B1: Flo5 (Saccharomyces cerevisiae), P38894 (protein)
chain: MGSSHHHHHHSSGLVPRGSHMSGATEACLPAGQRKSGMNINFYQYSLKDSSTYSNAAYMAYGYASKTKLGSVGGQTDISIDYNIPCVSSSGTFPCPQEDSYGNWGCKGMGACSNSQGIAYWSTDLFGFYTTPTNVTLEMTGYFLPPQTGSYTFSFATVDDSAILSVGGSIAFECCAQEQPPITSTNFTINGIKPWDGSLPDNITGTVYMYAGYYYPLKVVYSNAVSWGTLPISVELPDGTTVSDNFEGYVYSFDDDLSQSNCTIPDPSIH
glycan array binding signal (z-score) [1]: 1.59 | glycan array binding signal (z-score) [2]: 1.59 | glycan array binding signal (z-score) [3]: -0.14 | glycan array binding signal (z-score) [4]: -0.205 | glycan array binding signal (z-score) [5]: -0.23 | glycan array binding signal (z-score) [6]: 3.78 | glycan array binding signal (z-score) [7]: -0.024 | glycan array binding signal (z-score) [8]: -0.206 | glycan array binding signal (z-score) [9]: -0.162 | glycan array binding signal (z-score) [10]: -0.232 | glycan array binding signal (z-score) [11]: -0.153 | glycan array binding signal (z-score) [12]: -0.121 | glycan array binding signal (z-score) [13]: -0.189 | glycan array binding signal (z-score) [14]: -0.17 | glycan array binding signal (z-score) [15]: 8.31 | glycan array binding signal (z-score) [16]: -0.082 | glycan array binding signal (z-score) [17]: -0.203 | glycan array binding signal (z-score) [18]: -0.027 | glycan array binding signal (z-score) [19]: -0.156 | glycan array binding signal (z-score) [20]: -0.139 | glycan array binding signal (z-score) [21]: 6.07 | glycan array binding signal (z-score) [22]: 3.11 | glycan array binding signal (z-score) [23]: -0.196 | glycan array binding signal (z-score) [24]: -0.148 | glycan array binding signal (z-score) [25]: -0.104 | glycan array binding signal (z-score) [26]: -0.149 | glycan array binding signal (z-score) [27]: -0.126
